# Test results reported in the supplement of paper PMC12350171.
# Where a name gives a salt, the structure may show the parent alone.
# Test system: Haemophilus parainfluenzae
# Test: growth AUC normalised to DMSO control (fraction of control); higher = less growth inhibition, active = hit call of the paper
# Conditions: 20 µM;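 active = AUC significantly below DMSO controls by Student t-fit with adjusted P under 0.01; inactive = not significantly reduced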
# How it was run: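 After two anaerobic passages, pathogens were added at a starting OD578 of 0.01 to pre-reduced mGAM plates holding compound at 20 μM with 1% DMSO; hemin and NAD were supplemented for Haemophilus parainfluenzae. Sealed with breathable membranes, plates were read at OD578 hourly for 24 h, in three biological replicates. The trapezoidal rule, applied up to the exponential-to-stationary transition, gave the growth-curve AUC, which was normalised to DMSO controls on the same plate.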
row,Structure (SMILES),growth AUC normalised to DMSO control
1,Clc1ccc2nsnc2c1NC1=NCCN1 [Tizanidine hydrochloride],0.965 (inactive)
2,COc1cc2nc(N3CCN(C(=O)C4CCCO4)CC3)nc(N)c2cc1OC (stereo not drawn) [Terazosin hydrochloride],0.978 (inactive)
3,Cc1cc(=O)n(-c2ccccc2)n1C [Antipyrine],0.988 (inactive)
4,CC(C)NC[C@H](O)COc1cccc2ccccc12 [(S)-(-)-Propranolol hydrochloride],1.03 (inactive)
5,NS(=O)(=O)c1cc2c(cc1C(F)(F)F)NCNS2(=O)=O [Hydroflumethiazide],0.991 (inactive)
6,CN(C)CCCSC(=N)N [Dimaprit dihydrochloride],1.01 (inactive)
7,Nc1nc(NC2CC2)c2ncn([C@H]3C=C[C@@H](CO)C3)c2n1 [Abacavir sulfate],0.979 (inactive)
8,CN1CCN(CCCN2c3ccccc3Sc3ccc(C(F)(F)F)cc32)CC1 [Trifluoperazine dihydrochloride],0.927 (inactive)
9,CC(=O)NCCCS(=O)(=O)O [Acamprosate calcium],0.988 (inactive)
10,CN(C)CCCN1c2ccccc2Sc2ccc(Cl)cc21 [Chlorpromazine hydrochloride],0.981 (inactive)
11,CCN(CCCc1ccccc1)CCCc1ccccc1 [Alverine citrate salt],0.925 (inactive)
12,O=C(Nc1ccc([N+](=O)[O-])cc1Cl)c1cc(Cl)ccc1O [Niclosamide],0.046 (active)
13,Cc1c(N(C)CS(=O)(=O)O)c(=O)n(-c2ccccc2)n1C [Dipyrone sodium salt],1.02 (inactive)
